# Results published in PubChem BioAssay (Tox21).
# Inconclusive results are not listed. Entries that show only a call come without a potency. The source made the active and inactive calls. The call rests on the fitted dose curve.
# Test: p53 small molecule agonists, cell-based qHTS assay with rat liver microsomes: qHTS cell viability counter screen (AID 1963580); further: nearly all actives have a fitted effect of over 45% in size
# Details: p53RE-bla HCT-116 + rat microsomes, ATP viability, 16 h; series mostly up to 66 µM
# Description: National Center for Advancing Translational Sciences [NCATS]
# Division of Preclinical Innovation [DPI]
# U.S. Environmental Protection Agency [EPA]
# National Institutes of Environmental Health Sciences [NIEHS]
# National Toxicology Program [NTP]
# U.S. Food and Drug Administration [FDA]
# p53, a tumor suppressor protein, is activated following cellular insult, including DNA damage and other cellular stresses. The activation of p53 regulates cell fate by inducing DNA repair, cell cycle arrest, apoptosis, or cellular senescence. The activation of p53, therefore, is a good indicator of DNA damage and other cellular stresses. The CellSensor p53RE-bla HCT-116 cell line contains a stably integrated beta-lactamase reporter gene under control of the p53 response elements. The activation of the reporter gene under culture conditions can be detected by fluorescence intensity. This cell line was used to screen the Tox21 10K compound library in the condition of presence of rat liver microsomes and to identify agonists that activate the p53 signaling pathway after in vitro metabolic activation (Ooka et al., Archive of Toxicology 96:1975-1987, 2022). The cytotoxicity of the Tox21 compound library against the p53 RE-bla HCT-116 cell line was tested in parallel by measuring the intra cellular ATP content in the same wells.
# Tox21 Assay Protocol Summary:
# The p53RE-bla cells were dispensed at 4,000cells/3ul/well in 1536-well black-clear bottom plates. After the assay plates were incubated at 37 C, 5% CO2 incubator for 5 hours, 23 nL of compounds dissolved in DMSO, positive controls or DMSO only was transferred to the assay plate. Following compound addition, 3 uL of rat liver microsomes (Molecular Toxicology, Boone, NC) at final concentration of 0.5 mg/mL and 1uL of B-Nicotinamide adenine dinucleotide 2'-phosphate (NADPH) at final concentration of 0.5 mg/mL were transferred to the assay plate. The plates were incubated at 37 C for 16 hours. 1 uL of LiveBLAzer detection mixture was added to each well and the plates were incubated at room temperature in the dark for 2 h. Fluorescence intensity at 460 and 530 nm emission and 405 nm excitation were measured by an Envision plate reader. For cell viability readout that measures cytotoxicity, 4 ul/well of CellTiter-Glo reagent was added into the assay plates using a Flying Reagent Dispenser. After 30 min incubation at room temperature, the luminescence intensity in the plates was measured using a ViewLux plate reader.
# Potency means the concentration at half of the fitted maximal effect.
SMILES,Potency,"activity change, negative = cytotoxicity"
O=C1CCc2ccc(OCCCCN3CCN(c4cccc(Cl)c4Cl)CC3)cc2N1,inactive,
Oc1ccc(Cl)cc1C1CCCC1,inactive,
COc1ccc2c(c1)c(CC(=O)OC/C=C(\C)CC/C=C(\C)CCC=C(C)C)c(C)n2C(=O)c1ccc(Cl)cc1,inactive,
CC(C)(C)Cl,inactive,
CN(C)c1ccc(C2(c3ccc(N(C)C)cc3)OC(=O)c3cc(N(C)C)ccc32)cc1,inactive,
O=S(=O)(Oc1ccc(Cl)cc1)c1ccccc1,inactive,
CC[C@H]1OC(=O)[C@H](C)[C@@H](O[C@H]2C[C@@](C)(OC)[C@@H](O)[C@H](C)O2)[C@H](C)[C@@H](O[C@@H]2O[C@H](C)C[C@H](N(C)C)[C@H]2O)[C@](C)(O)C[C@@H](C)/C(=N\OCOCCOC)[C@H](C)[C@@H](O)[C@]1(C)O,inactive,
SC1CCCC1,inactive,
CCCCCCCCCCCCCOC(=O)CCSCCC(=O)OCCCCCCCCCCCCC,,-0.0386% [at 13.5 µM] (inactive)
OCCN1CCN(CCCN2c3ccccc3Sc3ccc(C(F)(F)F)cc32)CC1,inactive,
COc1ccc2c(c1)c1c3n2CCN(C)C3=NCC1,inactive,
Nc1ccc(N=Nc2ccc(N)cc2)cc1,inactive,
Cc1onc(-c2c(Cl)cccc2Cl)c1C(=O)N[C@@H]1C(=O)N2[C@@H]1SC(C)(C)[C@@H]2C(=O)O,inactive,
NC(N)=NS(=O)(=O)c1ccc(N)cc1,inactive,
Cc1cc(O)c(Cl)c(C)c1Cl,inactive,
NCCCCCCNCCCCCCN,inactive,
CN(C)Cc1cc(C(C)(C)C)c(O)c(C(C)(C)C)c1,inactive,
Nc1nc(-c2ccccc2)cs1,inactive,
COc1ccc2cc1Oc1ccc(cc1)C[C@H]1c3c(cc4c(c3Oc3cc5c(cc3OC)CCN(C)[C@@H]5C2)OCO4)CCN1C,inactive,
COc1cc([C@@H]2c3cc4c(cc3[C@@H](O[C@@H]3O[C@@H]5CO[C@@H](C)O[C@H]5[C@H](O)[C@H]3O)[C@H]3COC(=O)[C@H]23)OCO4)cc(OC)c1O,inactive,

SMILES,Potency,"activity change, negative = cytotoxicity"
COc1cc(Cl)ccc1Oc1ccc(Cl)cc1Cl,inactive,
C=C(C)C(=O)OCC,inactive,
O=C(CC(=O)c1ccccc1)c1ccccc1,inactive,
C[C@H](CS)C(=O)N1CCC[C@H]1C(=O)O,inactive,
N=C(N)S(=O)O,inactive,
CCCC(=O)O[C@]1(C(=O)COC(=O)CC)CC[C@H]2[C@@H]3CCC4=CC(=O)CC[C@]4(C)[C@H]3[C@@H](O)C[C@@]21C,,1.95% [at 13.5 µM] (inactive)
CCCCN(CCCC)c1ccc(C(=O)c2ccccc2C(=O)O)c(O)c1,41.2 µM (active),
COc1cc(NS(=O)(=O)c2ccc(N)cc2)nc(C)n1,inactive,
C=Cc1ccc(C(C)(C)C)cc1,inactive,
OCCN1CCOCC1,inactive,
CCN1CCC[C@H]1CNC(=O)c1c(OC)ccc(Br)c1OC,inactive,
OC(CCN1CCCCC1)(c1ccccc1)C1CCCCC1 (stereo not given),inactive,
NC(=O)N1C(=O)C(C(=O)c2cc(Cl)cs2)c2cc(F)c(Cl)cc21 (stereo not given),inactive,
Cc1ccc(S(=O)(=O)NC(=O)NC2CCCCC2)cc1,inactive,
O=c1[nH]c(=O)n([C@H]2C[C@H](O)[C@@H](CO)O2)cc1C(F)(F)F,inactive,
CCC1(C)CC(=O)NC1=O (stereo not given),inactive,
CCN(CC)CCOC(=O)C1(C2CCCCC2)CCCCC1,inactive,
CCCCC(CC)COC(=O)CCCCC(=O)OCc1ccccc1 (stereo not given),inactive,
Cc1nnc(SCC2=C(C(=O)O)N3C(=O)[C@@H](NC(=O)Cn4cnnn4)[C@H]3SC2)s1,inactive,
CC/C=C\C/C=C\C/C=C\CCCCCCCC(=O)OCC,inactive,
